Measurements taken from PubChem BioAssay (NCI).
This is part of a sample that, as a whole, favours compounds with a hit. Of some 83,000 tested, about 20% had one in any assay.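 How to read the values: 0–100, growth inhibition (40 = 60% inhibited); 0, no net growth; -100 to 0, cell death (-40 = 40% of starting cells died; -100 = all dead).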 A number with no mark means an inactive call. Active and inactive are the calls of the source. How the source made its calls: active means growth percent below 10; inactive means the rest.

Assays:
Assay in all cases: NCI-60 one-dose screen, 48 h (100 = growth as untreated, 0 = no growth, -100 = all killed)
Conditions in all cases: 10 µM unless noted
[1] = tested on: NCI-H23 lung
[2] = tested on: NCI-H226 lung
[3] = tested on: NCI-H322M lung
[4] = tested on: HOP-62 NSCLC
[5] = tested on: NCI-H460 lung
[6] = tested on: HOP-92 NSCLC
[7] = tested on: NCI-H522 lung
[8] = tested on: A549/ATCC NSCLC
[9] = tested on: 786-0 renal
[10] = tested on: COLO 205 colon
[11] = tested on: DU-145 prostate
[12] = tested on: K-562 leukemia
[13] = tested on: MALME-3M melanoma
[14] = tested on: MDA-MB-231 breast
[15] = tested on: RXF 393 renal
[16] = tested on: SF-268 CNS
[17] = tested on: SF-295 CNS
[18] = tested on: SF-539 CNS
[19] = tested on: UACC-257 melanoma
[20] = tested on: M14 melanoma

| Structure (SMILES) | growth [1] | growth [2] | growth [3] | growth [4] | growth [5] | growth [6] | growth [7] | growth [8] | growth [9] | growth [10] | growth [11] | growth [12] | growth [13] | growth [14] | growth [15] | growth [16] | growth [17] | growth [18] | growth [19] | growth [20] |
| --- | --- | --- | --- | --- | --- | --- | --- | --- | --- | --- | --- | --- | --- | --- | --- | --- | --- | --- | --- | --- |
| CCOP(=O)(OCC)c1nc(-c2ccccc2)oc1NCc1cccnc1 | 102% | 104% | 106% | 100% | 107% | 114% | 92.8% | 104% | 104% | 117% | 107% | 102% | 100% | 108% | 110% | 104% | 106% | 96.2% | 109% | 111% |
| COC(=O)c1ccc2c(c1)C(=O)c1c-2n(CCCN)c(=O)c2cc([N+](=O)[O-])ccc12 | -53.8% (active) | -73.4% (active) | -84.3% (active) | -93.2% (active) | -100% (active) | -88.1% (active) | -78.2% (active) | -94% (active) | -98.5% (active) | -100% (active) | -100% (active) | -100% (active) | -96.9% (active) | -100% (active) | -87.5% (active) | -87.2% (active) | -77.4% (active) | -94.2% (active) | -96.1% (active) | -100% (active) |
| COc1ccccc1NC(=O)Cn1cc(CN2CCN(c3ccnc4cc(Cl)ccc34)CC2)nn1 | 89.2% | 84.7% | 95.1% | 86.2% | 96.3% | 61.8% | 86.8% | 91% | 99% | 101% | 106% | 83.8% | 106% | 82.3% | 85.8% | 84% | 100% | 99.3% | 106% | 106% |
| CC1=C(Nc2ccc(N3CCN(C)CC3)cc2)C(=O)c2cncnc2C1=O | 72.6% | 99% | 101% | 107% | 25.2% | -28.6% (active) | 84.9% | 92.6% | 107% | 124% | 81% | 9.68% (active) | 131% | -10.1% (active) | 118% | 102% | 103% | 94.5% | 65.6% | 105% |
| CSc1nc2sc3c(c2c(=O)n1-c1ccc([N+](=O)[O-])cc1)CCCCC3 | 90.8% | 94% | 88.8% | 73.4% | 74.7% | 94.6% | 81% | 81.1% | 95.7% | 99% | 99% | 94.1% | 91.4% | 75.3% | 84.1% | 98.7% | 68.8% | 95.3% | 91.2% | 94.9% |
| COc1cc(/C=C/C(=O)c2cccc(Nc3nc(Nc4ccccc4)nc(Nc4ccccc4)n3)c2)cc(OC)c1OC | 40.7% | 68.6% | 87.2% | 74.6% | 59.9% | -48.2% (active) | 87.8% | 59.5% | 65.1% | 61.2% | 60.9% | 24.1% | 69% | 56% | -32.4% (active) | 73.4% | 72.9% | 78.7% | 106% | 78.5% |
| O=c1oc2ccc([N+](=O)[O-])cc2cc1Br | 107% | 98.4% | 108% | 104% | 107% | 83.7% | 97.9% | 108% | 112% | 105% | 109% | 102% | 107% | 109% | 108% | 103% | 98.8% | 82.2% | 104% | 104% |
